The experiment relates to SUM149. The experiment can be described thus: percent difference in area under dose-response curve of relative cell number, RPMI vs HPLM; higher = drug relatively more effective in HPLM than RPMI (negative = less effective in HPLM). The conditions noted are these: treatment time: 72 h; dose range: 10-point, 1 nM to 20 µM; media compared: RPMI vs HPLM.
With `COCC[n+]1c2c(n(Cc3cnccn3)c1C)C(=O)c1ccccc1C2=O`, the “percent difference in area under dose-response curve” value (from here on “percent difference in area”) amounted to 15.7%.
Next, `CN1CCN(c2ccc(OC(F)(F)F)c(Nc3ncc4c(n3)-c3c(c(C(N)=O)nn3CCO)CC4)c2)CC1`: -12.8%; `C=CCc1cccc(/C=N/NC(=O)CN2CCN(Cc3ccccc3)CC2)c1O`: -12.9%; `Oc1cccc(-c2nc(N3CCOCC3)c3oc4ncccc4c3n2)c1`: 3.18%.
For the compound `CS(=O)(=O)CCNCc1ccc(-c2ccc3ncnc(Nc4ccc(OCc5cccc(F)c5)c(Cl)c4)c3c2)o1` [Lapatinib], the “percent difference in area” value is -5.33%.
Take `CN(c1ncccc1CNc1nc(Nc2ccc3c(c2)CC(=O)N3)ncc1C(F)(F)F)S(C)(=O)=O`: the “percent difference in area” value is -16.2%.
With `CC(C)C[C@@H](C(=O)N[C@H](C(=O)OC1CCCC1)c1ccccc1)[C@H](O)C(=O)NO`, the “percent difference in area” value is -3.27%.
On to `Cc1cc(N2CCOCC2)cc2[nH]c(-c3c(NC[C@@H](O)c4cccc(Cl)c4)cc[nH]c3=O)nc12`, for which the “percent difference in area” value is -6.07%.
For `COc1cc(Br)c(Nc2nc(-c3c(C)nc4ncccn34)cs2)c(Br)c1` the value was -0.202%; for `Nc1ncn([C@H]2C[C@H](O)[C@@H](CO)O2)c(=O)n1` [Decitabine], -25.4%; for `CC[C@]1(O)C[C@@H]2CN(CCc3c([nH]c4ccccc34)[C@@](C(=O)OC)(c3cc4c(cc3OC)N(C)[C@H]3[C@@](O)(C(=O)OC)[C@H](OC(C)=O)[C@]5(CC)C=CCN6CC[C@]43[C@@H]65)C2)C1` [Vinblastine], -27.2%.
For `CCN(CCCOc1ccc2c(Nc3cc(CC(=O)Nc4cccc(F)c4)[nH]n3)ncnc2c1)CCOP(=O)(O)O` [Barasertib] the value was -20.6%.
For `Cc1[nH]c(/C=C2\C(=O)Nc3ccc(S(=O)(=O)Cc4c(Cl)cccc4Cl)cc32)c(C)c1C(=O)N1CCC[C@@H]1CN1CCCC1` the value was -10.1%.
As to `CN(C)CCCn1cc(C2=C(c3c[nH]c4ccccc34)C(=O)NC2=O)c2ccccc21`, the “percent difference in area” value is 0.14%.
Next, `Oc1nc(-c2ccc(C(F)(F)F)cc2)nc2c1CSCC2`: -0.882%.
`O=C(Nc1ccc(OC(F)(F)F)cc1)c1sccc1NCc1ccnc2ccccc12`: the “percent difference in area” value was determined as 6.56%.
Take `C=CC(=O)Nc1cccc(Oc2nc(Nc3ccc(N4CCN(C)CC4)cc3OC)ncc2Cl)c1`: the “percent difference in area” value is 3.23%.
Next, `Cc1ccccc1C(C(=O)NC1CCCC1)N(C(=O)Cn1cnc2ccccc21)c1cccc(F)c1` (stereo unspecified): -1.67%; `COc1cc([C@@H]2c3cc4c(cc3[C@@H](O[C@@H]3O[C@@H]5CO[C@@H](c6cccs6)O[C@H]5[C@H](O)[C@H]3O)[C@H]3COC(=O)[C@H]23)OCO4)cc(OC)c1O` [Teniposide]: -42.7%.
Take `CC(C)NCCCn1c(Sc2cc3c(cc2I)OCO3)nc2c(N)ncnc21`: the “percent difference in area” value was -28.4%.
In the case of `CN(Cc1cnc2nc(N)nc(N)c2n1)c1ccc(C(=O)N[C@@H](CCC(=O)O)C(=O)O)cc1` [Methotrexate], the “percent difference in area” value was -7.17%.

The values above are taken from the supplement of paper PMC11383364.
